Assay results taken from PubChem BioAssay (NCATS).
Records with an inconclusive call do not appear. Activity calls are given as the source filed them. Calls come from the whole dose curve; as a rule, active = well fitted curve in the direction sought with a large enough effect; inconclusive = small, poorly fitted or top-dose-only effect, or another doubt; inactive = no such curve, though single readings can be large; an effect the other way counts as inactive or inconclusive.

Columns and labels:
[1] = BET inhibitor-based combinations targeting novel dependencies in MECOM-rearranged (r) AML: MV-4-11 cell line (AID 2202233); note: nearly all actives have a fitted effect of over 45% in size
Summary of the method: (§1)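 Normalized to DMSO and empty-well controls, the luminescence data from CellTiter-Glo after 48 hr drug exposure were fitted across 11 concentrations. Reported metrics are area under the dose-response curve and its Z-transformed form.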

[2] = BET inhibitor-based combinations targeting novel dependencies in MECOM-rearranged (r) AML: HNT-34 cell line (AID 2202234); note: nearly all actives have a fitted effect of over 35% in size
Summary of the method: as §1

[3] = BET inhibitor-based combinations targeting novel dependencies in MECOM-rearranged (r) AML: UCSD-AML1 cell line (AID 2202235); note: nearly all actives have a fitted effect of over 40% in size
Summary of the method: as §1

[4] = BET inhibitor-based combinations targeting novel dependencies in MECOM-rearranged (r) AML: AML-194 cell line (AID 2202237; note: nearly all actives have a fitted effect of over 40% in size)
Summary of the method: (§2)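 Here, 11-point titrations of each agent were applied to 500 seeded cells and incubated 48 hr; CellTiter-Glo signal, scaled against DMSO and empty wells, was integrated as AUC, then Z-scored within the individual line.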

[5] = BET inhibitor-based combinations targeting novel dependencies in MECOM-rearranged (r) AML: AML-191 cell line (AID 2202236; note: nearly all actives have a fitted effect of over 35% in size)
Summary of the method: as §2
Potency is the fitted concentration of half-maximal effect.

SMILES | Potency [1] | Potency [2] | Potency [3] | Potency [4] | Potency [5]
CCN1C(=O)CNc2ncc(-c3ccc(-c4ncn[nH]4)nc3C)nc21 | 1.66 µM (active) | 2.09 µM (active) | 0.186 µM (active) | – | –
CCS(=O)(=O)c1ccc2oc(-c3ccc4ccccc4c3)nc2c1 | – | inactive | inactive | – | –
C[C@@H]1CC(=O)Nc2cccc(-c3ccc4c(c3)c(-c3cnn(C)c3)nn4C)c2N1 | 5.25 µM (active) | – | 2.63 µM (active) | 6.61 µM (active) | –
CC(=O)N1CCC(Nc2cc(C(=O)NC[C@H](O)CN3CCc4ccccc4C3)ncn2)CC1 | – | inactive | inactive | inactive | –
CCc1cnn2c(NCc3ccc[n+]([O-])c3)cc(N3CCCC[C@H]3CCO)nc12 | – | – | 0.0235 µM (active) | 0.0372 µM (active) | 0.0263 µM (active)
Cc1cc(Oc2ccc3nc(COc4ccc(CC5SC(=O)NC5=O)cc4)n(C)c3c2)cc(C)c1N (centres undefined) | – | inactive | inactive | inactive | –
CCOC(=N)c1nc2ccc3ncnc(Nc4cc(F)c(F)cc4Cl)c3c2s1 | 16.6 µM (active) | – | – | 6.61 µM (active) | 5.25 µM (active)
CCN(CC)C(=O)Cc1csc(NS(=O)(=O)c2cccc(Cl)c2C)n1 | – | inactive | inactive | inactive | –
C[C@H](NC(=O)c1c(N)nn2cccnc12)c1cc2cccc(C#Cc3cnn(C)c3)c2c(=O)n1-c1ccccc1 | 8.11 µM (active) | – | – | 7.23 µM (active) | 1.82 µM (active)
C#C[C@]1(O)CC[C@H]2[C@@H]3CCc4cc(O)ccc4[C@H]3CC[C@@]21C | 20.9 µM (active) | – | – | 20.9 µM (active) | 14.8 µM (active)
